# In PubChem BioAssay (Tox21):
# Active and inactive are the calls of the source. Entries that show only a call come without a potency. Calls follow the shape of the dose curve; as a rule, active = well fitted curve in the direction sought with a large enough effect in the repeat runs; inconclusive = weak or mixed curves; inactive = flat fitted curve, though single readings scatter.
# Experiment: qHTS assay to test for compound auto fluorescence at 460 nm (blue) in HEK293 cells (AID 720678)
# Conditions: blue autofluorescence 405/460 nm; series mostly up to 91.3 µM
# Excerpt: National Center for Advancing Translational Sciences [NCATS]
# NIH Chemical Genomics Center [NCGC]
# U.S. Environmental Protection Agency [EPA]
# National Institutes of Environmental Health Sciences [NIEHS]
# National Toxicology Program [NTP]
# U.S. Food and Drug Administration [FDA]
# Compound auto fluorescence often interferes with screening of the compound library against various biological targets and signaling pathways. Some of these compounds may have fluorophoric properties. Such properties may interfere with the assay outputs resulting in false positives and/or negatives. To decrease such complications and ensure the compound activities are relevant in terms of biological response, the Tox21 10K compound library was screened for auto fluorescence.
# From the fluorophores used as reporter signals in our screening assays, the auto fluorescence equivalencies of compounds against three fluorophores have been evaluated: Triamterene, Fluorescein and Rose Bengal sodium for blue, green and red fluorescence, respectively. The fluorescence intensities were measured using Excitation/Emission wavelengths at 405/460nm, 485/535nm and 540/590nm for blue, green and red labels, respectively. This assay includes the blue fluorescence data.
# Tox21 Assay Protocol Summary:
# 2,000 HEK293 cells in 5 uL of culture medium containing 10% dialyzed FBS per well were dispensed into black wall/clear bottom 1536-well plates using a Multidrop Combi Dispenser (Thermo Scientific). The assay plates were incubated for 4-5 hr at 37C to allow cell attachment to the well bottom, followed by the transfer of 23 nL compound or DMSO vehicle by a pintool work station (Kalypsys, San Diego, CA). After the assay plates were incubated overnight at 37C and 5% CO2, fluorescence intensities in the assay plates were measured by an Envision (PerkinElmer, Shelton, CT) plate reader using three labels for measuring blue, green and red fluorescence at […] 460, 535 and 590nm respectively.
# Potency is read from the fitted curve at half-maximal effect; tags tell the direction and shape of the fitted curve or compound fluorescence and quenching.
Structure (SMILES),Potency,"fluorescence, % of triamterene"
CC(O)c1ccccc1 (stereo not given),inactive,
Clc1ccc(Nc2nnc(Cc3ccncc3)c3ccccc23)cc1,inactive,
CCOC(=O)[C@H](CCc1ccccc1)N[C@@H](C)C(=O)N(CC(=O)O)C1Cc2ccccc2C1,inactive,
Oc1c(I)cc(I)c2cccnc12,inactive,
C=C(C)C(=O)OCCOCCOC(=O)C(=C)C,inactive,
O=C(CCc1ccc(O)cc1)c1c(O)cc(O)cc1O,inactive,
CCOc1cccc(-n2cc(C(=O)N3CCN(c4cc(C(=O)O)c5ccccc5c4)CC3)nc2-c2ccc(C)cc2)c1,inactive,
COc1ccccc1NC(=O)c1cc2ccccc2cc1O,39.8 µM [fluorescent] (active),
CC1(C)[C@H](C(=O)O)N2C(=O)C[C@H]2S1(=O)=O,inactive,
Nc1nnc(-c2ccc([N+](=O)[O-])o2)o1,inactive,
NNC(=O)CP(=O)(c1ccccc1)c1ccccc1,inactive,
O=C1c2ccccc2C(=O)N1CCc1noc(-c2ccc(CN3CCCCCC3)s2)n1,inactive,
O=C1c2ccccc2C(=O)C1c1ccc(Br)cc1,inactive,
Oc1cccc(O)c1O,inactive,
Oc1cc2c(cc1O)[C@H]1c3ccc(O)c(O)c3OC[C@@]1(O)C2,inactive,
O=C(O)c1ccc(OCCCOc2ccc(C(=O)O)cc2)cc1,inactive,
CCCCCCCC/C=C\CCCCCCCCCCCC(=O)O,inactive,
O=C1Cc2ccccc2N1c1c(Cl)cccc1Cl,inactive,
OC[C@H]1O[C@@H](n2cnc3c(=S)nc[nH]c32)[C@H](O)[C@@H]1O,inactive,
O=C(OC(=O)c1ccccc1)c1ccccc1,inactive,

Structure (SMILES),Potency,"fluorescence, % of triamterene"
O=C(O)c1cccc(-c2noc(-c3ccccc3F)n2)c1,inactive,
C=CCc1ccccc1OCC(O)CNC(C)C (stereo not given),inactive,
CN(C(=O)CN(CCO)CC(=O)N(C)C(C)(C)Cc1ccccc1)C(C)(C)Cc1ccccc1,,0.252% [at 18.6 µM] (inactive)
Cc1ccc(OC(=O)c2ccccc2O)cc1,inactive,
C/C=C\C/C=C/CCCCCCCCOC(C)=O,inactive,
c1ccc2sc(SN(C3CCCCC3)C3CCCCC3)nc2c1,inactive,
O=C(OCC(O)CO)c1ccccc1Nc1ccnc2cc(Cl)ccc12 (stereo not given),,0.52% [at 18.6 µM] (inactive)
CCCCC(CC)CN (stereo not given),inactive,
Cc1ccc(C(C)(C)O)cc1,inactive,
CC(C)(O)c1ccc(CNC(=O)c2cccnc2Oc2ccc3nonc3c2)cc1,inactive,
Cc1ccc(Cl)c(Nc2ccccc2C(=O)O)c1Cl,inactive,
O=[N+]([O-])c1ccc(O/N=C/c2cc(Br)c(O)c(Br)c2)c([N+](=O)[O-])c1,inactive,
C=C1C[C@@]23CC[C@H]4[C@@](C)(CCC[C@@]4(C)C(=O)O[C@@H]4O[C@H](CO)[C@@H](O)[C@H](O)[C@H]4O)[C@@H]2CC[C@]1(O[C@@H]1O[C@H](CO)[C@@H](O)[C@H](O[C@@H]2O[C@H](CO)[C@@H](O)[C@H](O)[C@H]2O)[C@H]1O[C@@H]1O[C@H](CO)[C@@H](O)[C@H](O)[C@H]1O)C3,inactive,
O=C(O)CCCCCCCCCCCBr,inactive,
O=c1[nH]ncc2ccccc12,inactive,
C[C@@H](CN(C)C)CN1c2ccccc2Sc2ccccc21,,-0.151% [at 18.6 µM] (inactive)
CC(CCC(=O)O)C(=O)O (stereo not given),inactive,
CC(=O)[C@H]1[C@H](C#N)C[C@H]2[C@@H]3CC=C4C[C@@H](O)CC[C@]4(C)[C@H]3CC[C@@]21C,inactive,
CC(C)=CC(=O)C=C(C)C,inactive,
CC1(C)O[C@@H]2C[C@H]3[C@@H]4C[C@H](F)C5=CC(=O)C=C[C@]5(C)[C@H]4[C@@H](O)C[C@]3(C)[C@]2(C(=O)CO)O1,,-0.229% [at 18.6 µM] (inactive)
